Data reported in PubChem BioAssay.
Calls of active or inactive are those of the source. No rule for the calls is given here.

The compounds below were run against Pantothenate synthetase (Mycobacterium tuberculosis (strain ATCC 25618 / H37Rv)) (UniProt P9WIL5) (assay: Coupled enzyme confirmation of inhibitors against recombinant Mtb PanC (AID 375;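 also: 0% = full reaction with vehicle and 100% = no enzyme background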)). Conditions: coupled enzyme assay; at 10 µM, hits give high values.
Sequence of Pantothenate synthetase (Mycobacterium tuberculosis (strain ATCC 25618 / H37Rv)) (P9WIL5 whole entry, looked up): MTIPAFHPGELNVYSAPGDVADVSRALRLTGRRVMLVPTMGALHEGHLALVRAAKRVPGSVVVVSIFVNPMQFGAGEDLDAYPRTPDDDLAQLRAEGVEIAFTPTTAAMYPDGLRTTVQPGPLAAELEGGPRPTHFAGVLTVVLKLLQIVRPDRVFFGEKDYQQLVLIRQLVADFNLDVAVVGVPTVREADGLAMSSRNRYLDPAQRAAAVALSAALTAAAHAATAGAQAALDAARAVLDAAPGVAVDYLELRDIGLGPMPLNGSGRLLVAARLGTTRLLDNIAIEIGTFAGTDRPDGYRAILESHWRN
For `CCC(=O)N1CCc2cc(Br)cc(S(=O)(=O)C3(C(=O)OC)CC3)c21`, the inhibition was 0% (inactive).
For `COc1ccc(C)cc1S(=O)(=O)N(CC(=O)O)c1ccccc1`, the inhibition was 0% (inactive).
`CC(CCc1ccco1)NC(=O)Cn1ncc2c1-c1ccccc1OC2` (stereo not given) was tested, and the inhibition was 5% (inactive).
`COc1ccc(N2C(=O)C(Cl)=C(N3CCCC3)C2=O)cc1` was tested, and the inhibition was 0% (inactive).
For `CCN1CCN(c2nc3c(c(=O)n(C)c(=O)n3C)n2Cc2cccc3ccccc23)CC1`, the inhibition was 0% (inactive).
With `Cc1c(NC(=O)C2(c3ccccc3)CCOCC2)c(=O)n(-c2ccccc2)n1C` the inhibition was 3% (inactive).
In the case of `Cc1ccccc1NC(=O)c1c(F)c(F)c(F)c(F)c1F`, the inhibition is reported as 0% (inactive).
`Brc1cccc(-c2cnc3n2CCCCC3)c1` was tested, and the inhibition was 4% (inactive).
For `CSc1ccccc1NC(=O)C1CCCO1` (stereo not given), the inhibition was 7% (inactive).
For `CC[C@]1(O)C[C@@H]2CN(CCc3c([nH]c4ccccc34)[C@@](C(=O)OC)(c3cc4c(cc3OC)N(C)[C@H]3[C@@](O)(C(=O)OC)[C@H](OC(C)=O)[C@]5(CC)C=CCN6CC[C@]43[C@@H]65)C2)C1`, the inhibition was 0% (inactive).
With `CCn1cc(C(=O)NCc2ccco2)c(=O)c2cc(F)c(N3CCN(C(=O)c4ccco4)CC3)cc21` the inhibition was 0% (inactive).
In the case of `CN(C)c1ccc(C(=O)OCC(=O)NC2CCCCC2)cc1`, the inhibition is reported as 0% (inactive).
`COc1cccc2c(=O)cc(C)n(CC(=O)Nc3ccc(C)c(C)c3)c12` was tested, and the inhibition was 0% (inactive).
With `CC(Oc1ccc(Br)cc1)C(=O)N1CCc2ccccc21` (stereo not given) the inhibition was 0% (inactive).
In the case of `COc1ccc(CCNc2oc(COc3ccccc3Cl)nc2C#N)cc1OC`, the inhibition is reported as 3% (inactive).
`COC(=O)c1ccnc(/C=N/O)c1` was tested, and the inhibition was 6% (inactive).
With `CCCCOCCCNC(=O)COc1ccccc1` the inhibition was 1% (inactive).
For `c1ccc2c(-c3nc(-c4ccncc4)no3)cccc2c1`, the inhibition was 0% (inactive).
In the case of `O=c1[nH]cnc2c1nc(SCc1ccccc1)n2C1OC(CO)C(O)C1O` (stereo not given), the inhibition is reported as 0% (inactive).
`COCCNC(=O)C(c1ccc(C)o1)N(Cc1cccs1)C(=O)c1snc(C(N)=O)c1N` (stereo not given) was tested, and the inhibition was 4% (inactive).
With `Clc1ccc(Cn2c(CN3CCCC3)nc3ccccc32)cc1` the inhibition was 8% (inactive).
For `COc1cc(NS(=O)(=O)c2ccc(Br)s2)cc(OC)c1`, the inhibition was 0% (inactive).
With `CCOC(=O)N1CCC(NC(=O)c2cc3c(=O)n(C)c4ccccc4c3n2C)CC1` the inhibition was 0% (inactive).
In the case of `Cc1ccnc(SCCn2c(N3CCN(Cc4ccccc4)CC3)nc3c2c(=O)[nH]c(=O)n3C)n1`, the inhibition is reported as 0% (inactive).
`COc1ccc(-n2nnnc2-c2cccc(OC)c2)cc1` was tested, and the inhibition was 0% (inactive).
With `CCc1nc2c(cnn2-c2ccc(Cl)cc2)c(=O)n1-c1ccc2c(c1)OCCO2` the inhibition was 2% (inactive).
In the case of `COCCNc1oc(-c2ccc(C)cc2)nc1C#N`, the inhibition is reported as 0% (inactive).
`Cc1nnc(NC(=O)CSc2nc3c(c(=O)n2C)SC(C)C3)s1` (stereo not given) was tested, and the inhibition was 5% (inactive).
For `Cc1ccc(S(=O)(=O)N(C)CC(=O)NC2CCCC2)cc1`, the inhibition was 0% (inactive).
In the case of `O=S(=O)(NCCc1csc(-c2ccccc2)n1)c1ccc2c(c1)OCCO2`, the inhibition is reported as 4% (inactive).
In the case of `Cc1c(C(=O)N2CCN(c3ccccc3)CC2)sc2ncnc(N3CCN(c4ccccc4)CC3)c12`, the inhibition is reported as 0% (inactive).
For `CCC(C)n1[nH]c(=O)c2c(C)cc(C)nc21` (stereo not given), the inhibition was 0% (inactive).
`CCCOc1cccc(-c2nnc(N)s2)c1` was tested, and the inhibition was 0% (inactive).
With `CCOC(=O)c1cnc(-n2nc(C)cc2C)nc1N1CC(C)OC(C)C1` (stereo not given) the inhibition was 0% (inactive).
For `Cc1ccc(-c2nn[nH]n2)cc1`, the inhibition was 0% (inactive).
In the case of `COc1ccc(CCNS(=O)(=O)c2ccc3oc(C(=O)O)c(C)c3c2)cc1OC`, the inhibition is reported as 0% (inactive).
`CCc1cc(=O)n2[nH]c(C)c(-c3ccccc3OC)c2n1` was tested, and the inhibition was 4% (inactive).
For `CCOC(=O)c1[nH]c(=O)c2ccccc2c1O`, the inhibition was 0% (inactive).
With `Cc1cc(C(F)(F)F)nc(NCc2cccnc2)n1` the inhibition was 0% (inactive).
For `COc1ccc(S(=O)(=O)C(C#N)c2nc3ccccc3nc2N2CCCC(C)C2)cc1` (stereo not given), the inhibition was 0% (inactive).
